Reference: PubChem BioAssay
Values joined by “and” are separate entries in the source; they are usually repeats but may differ in a detail not shown here. Identical values can stand only once. Records with an inconclusive call do not appear. Active and inactive are the calls of the source.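 Rule for the calls, unless noted: active = percent response above a set limit, the screen-wide mean plus 3 SD (cut at about 130% in these data); inactive = the rest.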

How the values were obtained:
[1] = rapamycin-like changes in RPL19A-GFP expression – cell-based, S. cerevisiae, multiplex flow cytometry, primary screen (AID 1862; in the data active = percent of DMSO control GFP below about 86%;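 note: lower values mimic rapamycin by blocking the RPL19A rise seen in DMSO cells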); conditions: S. cerevisiae RPL19A-GFP strain, flow cytometry fluorescence, 3 h; at 10 µM; stronger effect = lower value
[2] = TOR pathway GLN3 branch reporter MEP2-GFP changes – S. cerevisiae, multiplex flow cytometry, primary screen (AID 1867;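 active = GFP response, as percent of the DMSO control, above the screen-wide mean plus 3 SD, about 139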;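 note: median GFP channel fluorescence of barcode-gated MEP2-GFP cells measured by flow cytometry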); conditions: S. cerevisiae MEP2-GFP strain, 3 h, at 10 µM, stronger effect = higher value, 100% means same as DMSO wells
[3] = TOR pathway RTG branch CIT2 reporter changes – S. cerevisiae, GFP fusion, multiplex flow cytometry, primary screen (AID 1870);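 note: barcoded CIT2-GFP strain pooled with four other GFP strains with rapamycin as positive control; median GFP fluorescence per well over plate mean of DMSO wells so 100% = DMSO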; conditions: S. cerevisiae CIT2-GFP expression, 3 h, at 10 µM, stronger effect = higher value
[4] = TOR pathway LAP4-GFP level changes – S. cerevisiae, multiplex flow cytometry, primary screen (AID 1873;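 active = GFP signal, as percent of the solvent control, above the screen mean plus 3 SD, about 149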); conditions: S. cerevisiae LAP4-GFP expression, 3 h, at 10 µM, stronger effect = higher value
[5] = yeast AGP1-GFP level changes, GLN3 branch – cell-based, multiplex flow cytometry, S. cerevisiae, primary screen (AID 1887;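 active = GFP signal above the screen-wide mean plus 3 SD, that is over about 124.5% of the solvent control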;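 note: AGP1-GFP fusion strain of S. cerevisiae within a five-strain barcoded multiplex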); conditions: 3 h, at 10 µM, stronger effect = higher value
[6] = reduced mouse 2C T cell binding to pMHC/ICAM-1 vesicles – MLPCN validation set, flow cytometry, LFA-1/ICAM-1 modulator project, pilot screen (AID 2523;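 active = response below a set limit, under 55% cells CD8-positive and vesicle-bound, and CD8 cells' 90th-percentile brightness under 279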;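 for vesicle binding response: mean PE anti-B7-1 fluorescence of CD8+ cells relative to row control; 100% = QL9-loaded vesicles with DMSO vehicle in the same plate row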); conditions: 2C mouse CD8+ T cells, at 7 µM, stronger effect = lower value; double positive events: measured here: CD8+/vesicle+ event percentage
[7] = biological target: Integrin beta-1 (Homo sapiens) + Integrin alpha-4 (Homo sapiens) (UniProt P13612+P05556); test: alpha4beta1 integrin LIBS antibody binding reduction – U937 cells, HUTS-21 mAb, flow cytometry, validation set, VLA-4 allosteric modulator project, pilot screen (AID 2674;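 active = inhibition above 50%, about 3 SD of the validation set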;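 note: antibody binding induced by the VLA-4 ligand LDV present at three times its Kd; 0% = LDV ligand with antibody and no compound and 100% = antibody without LDV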); conditions: HUTS-21 LIBS mAb binding, at 6.7 µM, stronger effect = higher value, binding induced by LDV ligand
Chain of Integrin beta-1 (Homo sapiens) + Integrin alpha-4 (Homo sapiens) (P05556 whole entry, looked up): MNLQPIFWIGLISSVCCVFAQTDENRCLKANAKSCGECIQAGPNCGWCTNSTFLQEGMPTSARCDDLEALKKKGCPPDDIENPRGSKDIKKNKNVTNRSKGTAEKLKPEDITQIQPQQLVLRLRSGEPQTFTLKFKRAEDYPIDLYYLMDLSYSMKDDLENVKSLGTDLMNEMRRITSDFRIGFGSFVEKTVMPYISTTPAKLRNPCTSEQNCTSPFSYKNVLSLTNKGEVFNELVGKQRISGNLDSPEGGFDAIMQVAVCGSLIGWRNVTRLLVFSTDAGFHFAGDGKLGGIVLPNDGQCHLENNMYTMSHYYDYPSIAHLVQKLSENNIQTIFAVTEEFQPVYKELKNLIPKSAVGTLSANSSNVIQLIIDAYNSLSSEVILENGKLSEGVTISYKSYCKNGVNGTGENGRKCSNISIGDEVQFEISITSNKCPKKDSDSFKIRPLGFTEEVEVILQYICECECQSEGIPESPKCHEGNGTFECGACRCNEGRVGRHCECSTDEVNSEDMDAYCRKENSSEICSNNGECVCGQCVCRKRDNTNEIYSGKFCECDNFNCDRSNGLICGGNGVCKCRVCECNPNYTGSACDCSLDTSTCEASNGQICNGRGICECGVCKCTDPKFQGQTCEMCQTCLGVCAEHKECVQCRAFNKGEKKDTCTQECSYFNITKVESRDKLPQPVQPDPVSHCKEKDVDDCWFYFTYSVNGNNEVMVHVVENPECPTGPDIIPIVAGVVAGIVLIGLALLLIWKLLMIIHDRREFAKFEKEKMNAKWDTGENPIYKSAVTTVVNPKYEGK
Chain of Integrin beta-1 (Homo sapiens) + Integrin alpha-4 (Homo sapiens) (P13612 whole entry, looked up): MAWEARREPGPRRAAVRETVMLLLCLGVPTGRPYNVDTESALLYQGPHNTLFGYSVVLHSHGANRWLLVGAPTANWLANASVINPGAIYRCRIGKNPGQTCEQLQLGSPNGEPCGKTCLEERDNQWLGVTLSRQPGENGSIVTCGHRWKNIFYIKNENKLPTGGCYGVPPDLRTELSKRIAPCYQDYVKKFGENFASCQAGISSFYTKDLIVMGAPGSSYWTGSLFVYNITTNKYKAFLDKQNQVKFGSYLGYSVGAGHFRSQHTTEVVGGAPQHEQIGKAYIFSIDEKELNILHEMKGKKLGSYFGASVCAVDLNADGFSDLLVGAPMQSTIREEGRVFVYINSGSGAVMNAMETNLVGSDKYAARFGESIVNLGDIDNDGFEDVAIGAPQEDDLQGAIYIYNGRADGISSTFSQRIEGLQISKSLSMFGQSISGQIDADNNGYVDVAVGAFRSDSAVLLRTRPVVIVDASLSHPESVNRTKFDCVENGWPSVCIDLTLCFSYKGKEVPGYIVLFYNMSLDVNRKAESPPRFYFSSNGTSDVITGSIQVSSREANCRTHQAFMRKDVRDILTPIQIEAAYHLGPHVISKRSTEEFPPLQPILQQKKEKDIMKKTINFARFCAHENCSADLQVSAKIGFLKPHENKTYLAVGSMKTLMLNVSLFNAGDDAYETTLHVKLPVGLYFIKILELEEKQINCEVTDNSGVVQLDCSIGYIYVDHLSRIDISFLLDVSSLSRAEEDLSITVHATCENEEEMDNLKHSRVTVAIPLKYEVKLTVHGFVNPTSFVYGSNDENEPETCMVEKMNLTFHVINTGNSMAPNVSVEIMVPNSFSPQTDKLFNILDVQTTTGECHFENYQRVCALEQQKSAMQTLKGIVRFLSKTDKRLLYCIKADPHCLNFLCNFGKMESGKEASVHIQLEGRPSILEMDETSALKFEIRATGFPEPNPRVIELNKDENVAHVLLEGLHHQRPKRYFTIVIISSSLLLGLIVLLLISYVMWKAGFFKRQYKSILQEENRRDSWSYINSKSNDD

[8] = calorie-restriction mimetic ROS inhibitors, yeast – validation compound set, pilot screen (AID 2706;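 active = superoxide response below 65% of plate, a cut near 3 SD across the whole screen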;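 note: yeast exposed to compound for one week at 30 degrees C before staining; 100% = mean of all compound wells on the same plate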); conditions: S. cerevisiae aging, superoxide DHE fluorescence; at 10 µM; stronger effect = lower value
[9] = biological target: Beta-adrenergic receptor kinase 1 (Homo sapiens) (UniProt P25098); test: GRK2 binders displacing RNA aptamer, biochemical, validation, human GRK2, bead flow cytometry (AID 488806;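 active = aptamer binding inhibition above 30%, about 3 SD of noise from non-fluorescent compounds; inactive = inhibition at or below 30%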); conditions: bead-bound GRK2, FAM-aptamer displacement, at 10 µM, stronger effect = higher value
Chain of Beta-adrenergic receptor kinase 1 (Homo sapiens) (P25098 whole entry, looked up): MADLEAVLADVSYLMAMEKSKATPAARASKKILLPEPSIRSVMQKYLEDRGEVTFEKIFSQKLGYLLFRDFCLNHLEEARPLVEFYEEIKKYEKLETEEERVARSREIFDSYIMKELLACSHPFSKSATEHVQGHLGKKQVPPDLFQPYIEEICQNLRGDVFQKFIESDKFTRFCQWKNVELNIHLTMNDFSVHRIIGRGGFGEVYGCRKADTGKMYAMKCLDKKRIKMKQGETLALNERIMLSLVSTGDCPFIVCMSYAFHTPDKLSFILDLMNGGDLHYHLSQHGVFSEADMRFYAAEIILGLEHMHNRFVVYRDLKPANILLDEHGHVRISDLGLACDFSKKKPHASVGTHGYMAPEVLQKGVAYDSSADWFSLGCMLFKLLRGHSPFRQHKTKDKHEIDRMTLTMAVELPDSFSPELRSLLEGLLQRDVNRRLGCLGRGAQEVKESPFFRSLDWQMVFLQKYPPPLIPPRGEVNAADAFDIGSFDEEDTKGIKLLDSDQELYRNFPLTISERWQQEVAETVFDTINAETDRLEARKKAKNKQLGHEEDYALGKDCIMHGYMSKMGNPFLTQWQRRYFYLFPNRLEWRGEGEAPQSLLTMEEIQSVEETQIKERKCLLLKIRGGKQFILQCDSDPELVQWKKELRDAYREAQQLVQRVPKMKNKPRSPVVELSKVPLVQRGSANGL

[10] = biological target: Beta-2 adrenergic receptor (Homo sapiens) (UniProt P07550); test: agonist-induced loss of surface beta2AR – cell-based, FAP fluorogen, flow cytometry, validation set, pilot screen (AID 504459;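 active = percent response above 42, roughly 3 SD of non-fluorescent test compounds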;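 note: agonist-driven loss of surface beta2AR via internalization measured by FAP dye flow cytometry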); conditions: Am2.2-beta2AR cells, at 10 µM, stronger effect = higher value
Chain of Beta-2 adrenergic receptor (Homo sapiens) (P07550 whole entry, looked up): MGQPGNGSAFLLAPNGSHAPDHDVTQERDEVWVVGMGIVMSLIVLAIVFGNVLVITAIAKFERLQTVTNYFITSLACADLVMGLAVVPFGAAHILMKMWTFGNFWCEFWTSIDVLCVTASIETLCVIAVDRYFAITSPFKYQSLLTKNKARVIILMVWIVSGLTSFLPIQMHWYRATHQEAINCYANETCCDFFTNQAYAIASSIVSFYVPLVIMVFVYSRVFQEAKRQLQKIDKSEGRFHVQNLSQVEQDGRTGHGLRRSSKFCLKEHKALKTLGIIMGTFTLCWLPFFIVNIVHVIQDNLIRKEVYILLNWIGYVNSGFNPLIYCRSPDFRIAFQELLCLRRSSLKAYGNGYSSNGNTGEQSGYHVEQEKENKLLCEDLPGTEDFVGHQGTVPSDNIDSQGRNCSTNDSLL

[11] = biological target: AP-2 complex subunit beta (Homo sapiens) (UniProt P63010); test: beta-arrestin/AP2 interaction blockers – biochemical, validation set, GST-AP2 beads, flow cytometry, pilot screen (AID 504541;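 active = inhibition above 54%, about 3 SD of non-fluorescent compounds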;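 note: AP2 carries R879A mutation and is captured from E. coli lysate; bead-bound FITC arrestin peptide fluorescence measuring arrestin peptide binding to AP2; 0% = DMSO wells and 100% = excess unlabeled arrestin peptide control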); conditions: FITC arrestin peptide, at 10 µM, stronger effect = higher value, AP2 beta2 appendage fragment, R879A mutant
Chain of AP-2 complex subunit beta (Homo sapiens) (P63010 whole entry, looked up, the tested form may be a part, one chain of several): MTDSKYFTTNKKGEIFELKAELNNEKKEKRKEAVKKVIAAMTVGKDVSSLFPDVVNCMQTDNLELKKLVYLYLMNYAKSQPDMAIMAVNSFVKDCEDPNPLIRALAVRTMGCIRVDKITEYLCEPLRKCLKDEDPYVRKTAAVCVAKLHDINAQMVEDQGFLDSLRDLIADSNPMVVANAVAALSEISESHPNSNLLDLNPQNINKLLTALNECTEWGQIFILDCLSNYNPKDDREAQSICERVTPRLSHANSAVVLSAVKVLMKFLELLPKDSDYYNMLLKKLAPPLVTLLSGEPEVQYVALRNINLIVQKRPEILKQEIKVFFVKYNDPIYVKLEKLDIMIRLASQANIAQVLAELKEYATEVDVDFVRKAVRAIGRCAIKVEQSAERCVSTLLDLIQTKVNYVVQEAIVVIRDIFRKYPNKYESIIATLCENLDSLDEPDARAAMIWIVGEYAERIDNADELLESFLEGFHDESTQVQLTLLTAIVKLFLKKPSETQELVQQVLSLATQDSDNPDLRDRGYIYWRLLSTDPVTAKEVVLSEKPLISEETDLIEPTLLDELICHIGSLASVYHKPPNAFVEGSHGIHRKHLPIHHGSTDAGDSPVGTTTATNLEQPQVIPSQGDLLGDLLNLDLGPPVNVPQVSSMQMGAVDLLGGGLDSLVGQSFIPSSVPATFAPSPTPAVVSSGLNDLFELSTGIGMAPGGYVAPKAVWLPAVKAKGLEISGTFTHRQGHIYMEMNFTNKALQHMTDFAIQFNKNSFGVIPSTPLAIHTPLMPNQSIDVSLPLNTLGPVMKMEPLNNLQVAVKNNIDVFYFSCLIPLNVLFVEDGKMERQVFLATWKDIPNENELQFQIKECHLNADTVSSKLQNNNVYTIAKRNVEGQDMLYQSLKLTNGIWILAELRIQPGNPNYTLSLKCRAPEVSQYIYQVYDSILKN

[12] = cytosolic pH regulators acting via V-ATPase – S. cerevisiae, pHLuorin, HTS validation (AID 504600; in the data active = response above about 15%;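 note: plate controls were DMSO for no effect and reference compound for full effect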); conditions: V-ATPase proton transport, at 10 µM, stronger effect = higher value
[13] = system: anti-desmoglein-3 scFv antibody binding to human DSG3; test: blockers of pathogenic pemphigus antibody–desmoglein-3 binding – biochemical, validation compound set, bead-based, flow cytometry, pilot screen (AID 588368;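 active = binding below the plate cutoff, the plate median minus 3 SD, with a reading above zero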;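 note: signal is the median channel fluorescence of bead-bound GFP antibody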); conditions: Protein G beads, DSG3-Fc, scFv-GFP binding, at 10 µM, stronger effect = lower value
[14] = Nile Red efflux blockade in pump-expressing yeast – validation compound set, multiplex, phenotypic, pilot screen (AID 588506;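 active = efflux inhibition above 0.42, the validation set average plus 4 SD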;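 note: Nile Red retained in cells so higher fluorescence means more efflux inhibition; 0 = negative control wells and 1 = enniatin B 25 µM full block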); conditions: S. cerevisiae pump-expressing triplex, Nile Red efflux flow cytometry; at 10 µM; stronger effect = higher value; the pumps come from Candida albicans
[15] = biological target: ATP-binding cassette sub-family B member 6 (Homo sapiens) (UniProt Q9NP58); test: blockers of ABCB6-driven porphyrin uptake – K562-ABCB6 cells, flow cytometry, validation set, pilot screen (AID 588550;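 active = inhibition above the screen-wide mean plus 3 SD, about 51%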;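 note: 0% = DMSO wells and 100% = benzethonium chloride 70 µM positive control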); conditions: K562-ABCB6 porphyrin accumulation, 1 h, at 10 µM, stronger effect = higher value
Chain of ATP-binding cassette sub-family B member 6 (Homo sapiens) (Q9NP58 whole entry, looked up): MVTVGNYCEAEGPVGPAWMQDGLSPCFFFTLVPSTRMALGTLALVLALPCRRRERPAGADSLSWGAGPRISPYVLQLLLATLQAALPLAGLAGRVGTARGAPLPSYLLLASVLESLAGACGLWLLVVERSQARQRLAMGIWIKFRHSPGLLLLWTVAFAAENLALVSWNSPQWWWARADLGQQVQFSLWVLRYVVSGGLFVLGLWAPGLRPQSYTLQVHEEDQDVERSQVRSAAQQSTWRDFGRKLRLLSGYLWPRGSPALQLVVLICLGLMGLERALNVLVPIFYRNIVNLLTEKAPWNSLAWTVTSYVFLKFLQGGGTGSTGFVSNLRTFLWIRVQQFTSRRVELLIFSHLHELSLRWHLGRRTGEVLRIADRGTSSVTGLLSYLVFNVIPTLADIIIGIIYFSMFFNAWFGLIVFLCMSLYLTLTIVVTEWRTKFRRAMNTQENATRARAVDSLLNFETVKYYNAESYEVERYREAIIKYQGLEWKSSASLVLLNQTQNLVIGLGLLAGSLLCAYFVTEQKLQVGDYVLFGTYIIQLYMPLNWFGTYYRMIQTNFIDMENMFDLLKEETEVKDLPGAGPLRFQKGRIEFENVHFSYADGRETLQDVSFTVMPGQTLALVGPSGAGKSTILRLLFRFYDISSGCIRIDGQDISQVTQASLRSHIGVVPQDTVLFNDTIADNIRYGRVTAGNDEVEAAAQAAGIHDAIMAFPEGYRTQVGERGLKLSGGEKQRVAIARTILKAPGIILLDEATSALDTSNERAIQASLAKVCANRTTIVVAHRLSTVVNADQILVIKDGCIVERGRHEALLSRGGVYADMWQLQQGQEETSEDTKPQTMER

[16] = AML differentiation inducers, ER-HoxA9 marrow cells – cell-based, GFP/MAC1 double positive, flow cytometry, validation set, primary screen (AID 588685;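 active = differentiation response of at least 50%, scaled between solvent and reference control, from cells with both markers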;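 note: compound exposure lasts four days before antibody staining and flow analysis; 0% = DMSO wells and 100% = 5 µM fulvestrant positive control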); conditions: stronger effect = higher value, normalized: vehicle 0, fulvestrant 100

Compound	percent of DMSO control GFP [1]	GFP response vs DMSO [2]	percent response of DMSO control [3]	GFP response vs DMSO [4]	GFP response, % of DMSO [5]	double positive events [6]	vesicle binding response [6]	inhibition [7]	superoxide response (% of plate) [8]	aptamer binding inhibition [9]	response [10]	inhibition [11]	response [12]	binding (% of control) [13]	efflux inhibition (fraction of control) [14]	inhibition [15]	differentiation response [16]
CC(=O)OCC#CCSc1nc2ccccc2n1C	97.6% (inactive)	89.7% (inactive)	96.7% (inactive)	103% (inactive)	92.9% (inactive)	57.8%	163% (inactive)	-8.62% (inactive)	95% (inactive)	2% (inactive)	7.19% (inactive)	14.1% (inactive)	2.63% (inactive)	94.9% (inactive)	-0.21 (inactive)	12% (inactive)	-7.2% (inactive)
CC(C)(C)C(=O)NC(=S)NNC(=O)c1ccncc1	98.2% (inactive)	104% (inactive)	101% (inactive)	127% (inactive)	109% (inactive)	57.3%	185% (inactive)	-7.08% (inactive)	88.6% (inactive)	-5% (inactive)	-25% (inactive)	-3.36% (inactive)	2.56% (inactive)	105% (inactive)	-0.04 (inactive)	-5% (inactive)	-7.94% (inactive)
CC(=O)SC1CC2=CC(=O)CCC2(C)C2CCC3(C)C(CCC34CCC(=O)O4)C12 (stereo not given)	103% (inactive)	103% (inactive)	107% (inactive)	109% (inactive)	107% (inactive)	64.4%	247% (inactive)	-3.57% (inactive)	98.5% (inactive)	5% (inactive)	-4.96% (inactive)	-8.52% (inactive)	1.6% (inactive)	100% (inactive)	-0.04 (inactive)	-3% (inactive)	3.18% (inactive)
COc1ccc(-c2nc3c(=O)n(C)c(=O)[nH]c3n2CCc2ccccc2)cc1	111% (inactive)	103% (inactive)	115% (inactive)	93.1% (inactive)	104% (inactive)	64%	232% (inactive)	13.2% (inactive)	107% (inactive)	0% (inactive)	12.6% (inactive)	-0.08% (inactive)	-6.09% (inactive)	99.3% (inactive)	-0.13 (inactive)	3% (inactive)	-23.2% (inactive)
Cc1ccc2occ(C(=O)c3ccco3)c(=O)c2c1	101% (inactive)	101% (inactive)	89.5% (inactive)	85.9% (inactive)	86.1% (inactive)	60.6%	99.1% (inactive)	6.85% (inactive)	104% (inactive)	2% (inactive)	-3.74% (inactive)	-6.83% (inactive)	0.29% (inactive)	99.7% (inactive)	-0.31 (inactive)	1% (inactive)	0% (inactive)
CC(C)c1ccc(NC(=O)CNS(=O)(=O)c2ccc(F)cc2)cc1	99.3% (inactive)	107% (inactive)	101% (inactive)	120% (inactive)	102% (inactive)	57.6%	260% (inactive)	-3.16% (inactive)	114% (inactive)	-1% (inactive)	-11.4% (inactive)	-6.24% (inactive)	-3.77% (inactive)	100% (inactive)	-0.1 (inactive)	1% (inactive)	-13.6% (inactive)
Cn1c(=O)c2[nH]cnc2n(C)c1=O	90.9% (inactive)	133% (inactive)	96.6% (inactive)	80.9% (inactive)	87.7% (inactive)	67.8%	159% (inactive)	-1.3% (inactive)	95.3% (inactive)	4% (inactive)	-0.49% (inactive)	-6.69% (inactive)	-2.04% (inactive)	101% (inactive)	-0.46 (inactive)	9% (inactive)	-2.46% (inactive)
O=C(O)CCSCCC(=O)O	99.2% (inactive)	107% (inactive)	94.2% (inactive)	97.3% (inactive)	102% (inactive)	63.2%	5720% (inactive)	8.88% (inactive)	107% (inactive)	1% (inactive)	2.6% (inactive)	10% (inactive)	1.2% (inactive)	94% (inactive)	0.05 (inactive)	7% (inactive)	-9.53% (inactive)
COc1ccccc1CCn1cnc2c3cc(C)ccc3n(C)c2c1=O	100% (inactive)	106% (inactive)	105% (inactive)	108% (inactive)	98.8% (inactive)	56.6%	138% (inactive)	-27.9% (inactive)	94.8% (inactive)	-1% (inactive)	-8.23% (inactive)	9.65% (inactive)	-3.34% (inactive)	101% (inactive)	-0.31 (inactive)	-9% (inactive)	-14.8% (inactive)
CN1[C@@H]2CC(OC(=O)[C@H](CO)c3ccccc3)C[C@H]1[C@@H]1O[C@@H]12 (stereo not given in full)	107% (inactive) and 99.1% (inactive)	101% (inactive) and 115% (inactive)	109% (inactive) and 93.9% (inactive)	109% (inactive) and 117% (inactive)	114% (inactive) and 103% (inactive)	62.9% and 62.1%	177% (inactive) and 215% (inactive)	0.25% (inactive) and 6.4% (inactive)	99.8% (inactive) and 101% (inactive)	-1% (inactive) and 3% (inactive)	-2.34% (inactive) and -12.4% (inactive)	14.7% (inactive) and 37.8% (inactive)	-8.23% (inactive) and -3.95% (inactive)	101% (inactive) and 98.7% (inactive)	-0.26 (inactive) and -0.1 (inactive)	-10% (inactive) and 4% (inactive)	-3.11% (inactive) and -2.4% (inactive)
